Assays:
[1] = molecular target: G protein-coupled receptor kinase 5 (Homo sapiens) (UniProt P34947); settings: at 1 µM
[2] = molecular target: T1, Mitogen-activated protein kinase kinase kinase kinase 2 (Homo sapiens) (UniProt Q12851); settings: at 10 µM
T1 sequence (whole entry): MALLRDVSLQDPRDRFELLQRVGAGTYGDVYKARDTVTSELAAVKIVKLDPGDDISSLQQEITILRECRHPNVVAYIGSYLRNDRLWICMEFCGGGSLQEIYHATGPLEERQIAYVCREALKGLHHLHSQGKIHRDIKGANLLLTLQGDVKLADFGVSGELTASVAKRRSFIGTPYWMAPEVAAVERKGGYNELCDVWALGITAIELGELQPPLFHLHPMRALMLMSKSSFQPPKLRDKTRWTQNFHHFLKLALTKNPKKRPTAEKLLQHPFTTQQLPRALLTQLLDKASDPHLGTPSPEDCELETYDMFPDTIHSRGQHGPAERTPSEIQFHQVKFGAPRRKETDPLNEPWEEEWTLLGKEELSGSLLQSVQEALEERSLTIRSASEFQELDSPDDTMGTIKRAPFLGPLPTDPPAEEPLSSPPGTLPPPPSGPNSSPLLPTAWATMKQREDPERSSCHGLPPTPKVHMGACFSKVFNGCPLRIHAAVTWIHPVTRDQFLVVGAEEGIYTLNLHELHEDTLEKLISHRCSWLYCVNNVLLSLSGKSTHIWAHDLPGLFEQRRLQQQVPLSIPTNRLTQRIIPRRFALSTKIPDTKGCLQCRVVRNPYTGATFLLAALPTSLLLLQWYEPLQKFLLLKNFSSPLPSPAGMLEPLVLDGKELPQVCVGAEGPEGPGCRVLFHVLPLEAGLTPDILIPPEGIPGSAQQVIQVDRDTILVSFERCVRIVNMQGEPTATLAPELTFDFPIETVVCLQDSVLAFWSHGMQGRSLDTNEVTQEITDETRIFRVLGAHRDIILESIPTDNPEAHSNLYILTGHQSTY

[3] = molecular target: Homeodomain-interacting protein kinase 1 (Homo sapiens) (UniProt Q86Z02); settings: at 1 µM
[4] = molecular target: G protein-coupled receptor kinase 6 (Homo sapiens) (UniProt P43250); settings: at 1 µM
Chain of G protein-coupled receptor kinase 6 (Homo sapiens) (P43250 whole entry, looked up): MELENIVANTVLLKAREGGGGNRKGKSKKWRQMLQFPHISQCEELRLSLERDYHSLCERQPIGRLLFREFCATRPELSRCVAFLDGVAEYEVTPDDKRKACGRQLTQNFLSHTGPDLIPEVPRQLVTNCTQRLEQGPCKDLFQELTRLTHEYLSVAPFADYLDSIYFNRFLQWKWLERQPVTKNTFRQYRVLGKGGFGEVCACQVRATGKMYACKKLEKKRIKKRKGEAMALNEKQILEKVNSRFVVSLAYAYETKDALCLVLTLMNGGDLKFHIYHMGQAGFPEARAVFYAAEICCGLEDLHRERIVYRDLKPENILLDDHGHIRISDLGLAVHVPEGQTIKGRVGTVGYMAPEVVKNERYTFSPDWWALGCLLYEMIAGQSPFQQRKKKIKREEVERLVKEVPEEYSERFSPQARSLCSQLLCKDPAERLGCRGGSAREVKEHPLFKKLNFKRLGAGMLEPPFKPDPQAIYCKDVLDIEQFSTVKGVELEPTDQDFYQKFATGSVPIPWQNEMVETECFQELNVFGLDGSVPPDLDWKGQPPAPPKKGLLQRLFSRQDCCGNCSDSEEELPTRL

Chain of G protein-coupled receptor kinase 5 (Homo sapiens) (P34947 whole entry, looked up): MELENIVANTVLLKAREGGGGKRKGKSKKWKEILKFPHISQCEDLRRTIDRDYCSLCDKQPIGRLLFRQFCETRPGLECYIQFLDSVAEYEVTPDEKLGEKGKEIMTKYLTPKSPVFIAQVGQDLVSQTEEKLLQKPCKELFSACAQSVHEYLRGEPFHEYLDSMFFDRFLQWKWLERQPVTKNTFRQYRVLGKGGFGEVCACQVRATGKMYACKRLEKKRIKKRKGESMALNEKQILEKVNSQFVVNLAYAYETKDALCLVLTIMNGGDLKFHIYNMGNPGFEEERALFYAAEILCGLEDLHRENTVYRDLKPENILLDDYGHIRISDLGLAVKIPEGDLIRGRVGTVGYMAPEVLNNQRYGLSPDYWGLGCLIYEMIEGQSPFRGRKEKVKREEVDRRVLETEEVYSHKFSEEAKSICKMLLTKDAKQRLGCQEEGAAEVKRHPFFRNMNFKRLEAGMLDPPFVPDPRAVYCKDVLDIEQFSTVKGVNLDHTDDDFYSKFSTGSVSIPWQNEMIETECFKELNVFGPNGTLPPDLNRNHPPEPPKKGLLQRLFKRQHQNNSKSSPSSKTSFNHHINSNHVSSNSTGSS
Chain of Homeodomain-interacting protein kinase 1 (Homo sapiens) (Q86Z02 whole entry, looked up): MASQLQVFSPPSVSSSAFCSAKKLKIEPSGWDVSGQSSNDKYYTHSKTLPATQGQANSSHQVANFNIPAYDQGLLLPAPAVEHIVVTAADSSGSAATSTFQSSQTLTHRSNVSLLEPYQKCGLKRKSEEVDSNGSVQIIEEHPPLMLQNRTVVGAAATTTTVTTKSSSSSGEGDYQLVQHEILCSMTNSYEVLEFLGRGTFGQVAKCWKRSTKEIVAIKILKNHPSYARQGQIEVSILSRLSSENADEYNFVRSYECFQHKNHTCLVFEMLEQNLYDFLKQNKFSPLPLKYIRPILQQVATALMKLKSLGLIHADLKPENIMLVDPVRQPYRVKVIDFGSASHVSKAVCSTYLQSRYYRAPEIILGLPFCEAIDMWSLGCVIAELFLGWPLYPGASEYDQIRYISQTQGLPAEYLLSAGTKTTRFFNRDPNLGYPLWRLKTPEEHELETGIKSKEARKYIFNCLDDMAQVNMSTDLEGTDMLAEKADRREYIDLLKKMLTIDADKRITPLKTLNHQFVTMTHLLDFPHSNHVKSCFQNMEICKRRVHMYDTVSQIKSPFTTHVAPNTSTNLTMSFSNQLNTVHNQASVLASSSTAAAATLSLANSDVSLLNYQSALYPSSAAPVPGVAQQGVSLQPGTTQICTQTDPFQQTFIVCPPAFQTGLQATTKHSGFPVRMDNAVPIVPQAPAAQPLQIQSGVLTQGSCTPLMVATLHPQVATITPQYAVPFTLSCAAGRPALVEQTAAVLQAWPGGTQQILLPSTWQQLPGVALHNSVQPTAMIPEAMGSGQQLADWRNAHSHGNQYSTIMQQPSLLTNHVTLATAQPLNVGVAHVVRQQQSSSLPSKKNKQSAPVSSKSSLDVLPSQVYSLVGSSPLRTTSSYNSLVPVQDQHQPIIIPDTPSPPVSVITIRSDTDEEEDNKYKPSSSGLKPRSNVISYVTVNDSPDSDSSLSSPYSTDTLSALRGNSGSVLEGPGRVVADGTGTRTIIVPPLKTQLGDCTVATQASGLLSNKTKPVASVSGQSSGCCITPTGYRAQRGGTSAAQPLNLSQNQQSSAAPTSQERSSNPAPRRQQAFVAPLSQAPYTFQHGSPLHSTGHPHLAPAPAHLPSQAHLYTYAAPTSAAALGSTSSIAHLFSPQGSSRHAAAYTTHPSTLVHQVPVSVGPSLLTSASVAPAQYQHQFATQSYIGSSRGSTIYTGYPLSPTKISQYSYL

Nc1nc(Nc2ccc(S(N)(=O)=O)cc2)nn1C(=O)c1c(F)cccc1F
residual activity [1]: 78%

O=C(Nc1nc2ccccc2n1CCN1CCOCC1)c1cccc([N+](=O)[O-])c1
residual activity [1]: 107%

CN[C@@H]1C[C@H]2O[C@@](C)([C@@H]1OC)n1c3ccccc3c3c4c(c5c6ccccc6n2c5c31)C(=O)NC4
residual activity [2]: 0% | residual activity [3]: 87%

COc1cc2nccc(Oc3ccc(NC(=S)NC(=O)c4ccccc4C)cc3)c2cc1OC
residual activity [1]: 98% | residual activity [4]: 87%

CCOC(=O)c1c(C)[nH]c(/C=C2\C(=O)Nc3ccccc32)c1C
residual activity [4]: 98%

Cc1cc(Nc2nc(-c3ccccc3)nc3ccccc23)n[nH]1
residual activity [4]: 76%

Nc1ncnc2c1cnn2-c1ccccc1
residual activity [4]: 93%

NC(=O)c1cccc(-c2cc(Nc3ccc(OC(F)(F)F)cc3)ncn2)c1
residual activity [4]: 94%

Nc1n[nH]c2nc3ccccc3nc12
residual activity [1]: 98% | residual activity [4]: 93%

CCN(CC)CCCCN1c2ccccc2Oc2ccc(Cl)cc21
residual activity [1]: 107% | residual activity [4]: 102%

COc1ccc(CNc2nc(N(CCO)CCO)nc3c2ncn3C(C)C)cc1
residual activity [1]: 89% | residual activity [4]: 95%

Nc1ccc2ncnc(NCCc3ccc(Oc4ccccc4)cc3)c2c1
residual activity [1]: 104% | residual activity [4]: 105%

CCN(CC)C(=O)c1ccc(Nc2nc(OCC3CCCCC3)c3nc[nH]c3n2)cc1
residual activity [4]: 97%

O=c1cc(N2CCOCC2)oc2c1ccc1ccccc12
residual activity [1]: 103% | residual activity [4]: 96%

O=C(Nc1cccc(Nc2cc(Nc3cccc(C(F)(F)F)c3)ncn2)c1)C1CC1
residual activity [1]: 102% | residual activity [4]: 98%

O=C1C(Cl)=C(N2C(=O)CCC2=O)C(=O)c2ccccc21
residual activity [1]: 98% | residual activity [4]: 88%

N#CC(C#N)=C(N)/C(C#N)=C/c1ccc(O)cc1
residual activity [4]: 94%

NC(=O)c1ccc(-c2nc(-c3ccc4c(c3)OCCO4)c(-c3ccccn3)[nH]2)cc1
residual activity [4]: 95%

COc1ccc(Cl)cc1NC(=O)Nc1cc(C)nc2ccccc12
residual activity [4]: 98%

O=C1Nc2ccc(Cl)cc2/C1=C/c1cc(Cl)c(O)c(Cl)c1
residual activity [4]: 90%

O=Nc1c(-c2c(O)[nH]c3ccccc23)[nH]c2ccccc12
residual activity [1]: 92% | residual activity [4]: 81%

COc1ccc(-c2cnc3c(-c4ccsc4)cnn3c2)cc1
residual activity [4]: 99%

CN(C)c1ccc(/C=C2\C(=O)Nc3ccccc32)cc1
residual activity [1]: 91% | residual activity [4]: 97%

N#Cc1c(NC(=O)c2cccc3ccccc23)sc2c1CCCC2
residual activity [4]: 98%

O=C1NC(=O)C(c2c[nH]c3ccccc23)=C1c1c[nH]c2ccccc12
residual activity [4]: 98%

Cc1ccc(S(=O)(=O)/C=C/C#N)cc1
residual activity [1]: 96% | residual activity [4]: 92%

Cn1nc2c3c(cccc31)C(=O)c1ccccc1-2
residual activity [1]: 102% | residual activity [4]: 93%

O=C(c1ccccc1)c1ccc(N2CCOCC2)cc1O
residual activity [4]: 96%

O=C1Nc2ccccc2/C1=C1/Nc2ccccc2/C1=N\OCCC(O)CO (centres undefined)
residual activity [4]: 68%

c1ccc2c(-c3ccncc3)c[nH]c2c1
residual activity [1]: 98% | residual activity [4]: 87%

O=c1cc(-c2cccc3c2Sc2ccccc2S3)oc(N2CCOCC2)c1
residual activity [1]: 99% | residual activity [4]: 100%

Nc1ncnc2[nH]nc(Nc3ccc(F)cc3)c12
residual activity [1]: 103% | residual activity [4]: 97%

Cn1cc(/C=C2\C(=O)Nc3ccc(S(N)(=O)=O)cc32)c2ccccc21
residual activity [1]: 62% | residual activity [4]: 96%

O=C(O)/C=C/c1cc(Br)c(Br)c(Br)c1Br
residual activity [4]: 99%

Oc1n[nH]c2nnc(-c3c(-c4ccccc4)nn4ccccc34)cc12
residual activity [1]: 87% | residual activity [4]: 83%

CCN1/C(=C/C(C)=O)Sc2ccc(OC)cc21
residual activity [4]: 100%

— ChEMBL document CHEMBL2218924, “A broad activity screen in support of a chemogenomic map for kinase signalling research and drug discovery” (Biochem J, 2013)
